Measured values from PubChem BioAssay.

What follows are molecules tested on glycogen synthase kinase-3 (GSK3A per assay name; protocol says GSK3B) (assay: compounds binding glycogen synthase kinase-3 – biochemical, small-molecule microarray, 635 nm fluorescence, GSK3A, primary screen (AID 1103; also: the record names both GSK3A and GSK3B)). Conditions: fluorescence 635 nm, higher = more signal.

Compared with `O=C1C2C=CC(C(O)C3CC=CCC3)N(Nc3ccccc3)C2C(=O)N1c1ccccc1` (configuration not stated), `CC(c1ccccc1)C(O)C1C=CC2C(=O)N(C)C(=O)C2N1Nc1ccccc1` (configuration not stated) is higher in composite z-score: 0.466 for the first, 0.515 for the second.

First: [N-]=[N+]=Nc1ccccc1C[C@@]1(C(=O)N2CCOCC2)N=C(c2ccc(OCCCO)cc2)O[C@@H]1c1ccccc1
Second: [N-]=[N+]=Nc1ccccc1C[C@]1(C(=O)NCCN2CCOCC2)COC(c2ccc(OCCCO)cc2)=N1
The composite z-score of the first is higher: 1.31 for the first, 1.3 for the second.

Going from `CCC#CCN(Cc1ccccc1Br)[C@H](/C=C/C1CC1)[C@@H](O)Cc1ccccc1` to `COC(=O)[C@]1(CCS(=O)(=O)c2ccccc2)N=C(c2ccc(OCCCO)cc2)O[C@@H]1c1ccccc1N=[N+]=[N-]`, the composite z-score rises from -0.0916 to 1.3.

Going from `Cc1ccc(F)cc1S(=O)(=O)N[C@@H]1CCN(Cc2ccc(Br)cc2)C1` to `O=C(NCc1ccc(F)cc1)[C@H]1C[C@H]2C(=O)NCC(=O)N2[C@H]1c1ccc(O)cc1`, the composite z-score falls from -0.751 to -0.88.

First: CC1CC/C=C\[C@H]2OC34C=CCN(C(C)C)C(=O)[C@H]3N(CCO)C(=O)[C@@H]4C2C(=O)O1 (some centres not stated)
Second: COc1ccc(CCNC(=O)[C@@H]2c3ccccc3C(=O)N(C3CCCCC3)[C@H]2c2ccc(CO)cc2)cc1
The composite z-score of the first is lower: -0.979 for the first, 0.32 for the second.

First: CCOC(=O)C[C@H]1[C@H](OC(=O)c2cc3ccccc3oc2=O)[C@@H](NC(=O)CC(C)C)c2cc(OCCCO)ccc2N1C(=O)c1ccc2ccccc2n1
Second: COc1ccc(C#Cc2ccc3c(c2)[C@]2(C(=O)N3)[C@H](c3ccc(O)cc3)N3[C@H](c4ccccc4)[C@H](c4ccccc4)OC(=O)[C@H]3[C@@H]2C(=O)Nc2nc3ccccc3s2)cc1
The composite z-score of the first is lower: 0.998 for the first, 1.31 for the second.
